# Measured values reported in PubChem BioAssay.
# Active and inactive are the calls of the source. Unless noted, no rule for the calls is given here.
# Tests used:
# [1] = resazurin metabolic signal in HepG2 cells – cell-based, resazurin fluorescence, 24 h, PK04 Diversity Set, profiling panel (AID 1172); details: HepG2 viability, higher = more signal
# [2] = budding yeast growth changes without added modifier – OD600, strain BY4716, 24 h, basal condition, primary screen (AID 1173); details: S. cerevisiae BY4716 growth, OD600, 24 h; higher = more signal, called active from +8 up or from −8 down
# [3] = viability profiling in MM1S myeloma cells – cell-based, resazurin fluorescence, basal, 24 h, PK04 Diversity Set, profiling panel (AID 1174); details: higher = more signal, called active from +8 up or from −8 down;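 also: MM1S multiple myeloma cell line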
# [4] = biological target: Dihydroorotate dehydrogenase (quinone), mitochondrial (Plasmodium falciparum (isolate 3D7)) (UniProt Q08210); assay: inhibition of P. falciparum DHODH – biochemical, C-terminal His tag, absorbance 600 nm, primary screen (AID 1175); details: PfDHODH enzyme, DCIP absorbance 600 nm; higher = more signal, called active from +8 up or from −8 down;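 also: recombinant parasite enzyme with a five histidine tag at its C terminus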
# [5] = inhibition of PAO1 biofilm formation – strain PAO1, LB-PBS medium, absorbance 600 nm, primary screen (AID 1176); details: P. aeruginosa PAO1 growth/biofilm, A600, 12 h; higher = more signal
# [6] = growth modulation of vineyard yeast isolate – strain RM11-1a, OD600, basal, 24 h, primary screen (AID 1177);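 also: cultures grown under basal conditions with no added stressor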; details: S. cerevisiae RM11-1a growth, OD600, 24 h; higher = more signal, called active from +8 up or from −8 down
# [7] = growth of efflux-deficient E. coli DRC39 – strain DRC39, OD650, 24 h, E. coli filamentation inducers, primary screen (AID 1178);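 also: growth measured as culture turbidity by optical density at 650 nm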; details: E. coli DRC39 acrAB, higher = more signal, called active from +8 up or from −8 down
# [8] = growth of efflux-deficient E. coli DRC39 – strain DRC39, OD650, 48 h, E. coli filamentation inducers, primary screen (AID 1179);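 also: screen aims at cell division blockers that make cells filament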; details: E. coli DRC39 delta-acrAB growth, higher = more signal, called active from +8 up or from −8 down
# [9] = viability profiling in RPMI8226 myeloma cells – cell-based, resazurin fluorescence, basal, 24 h, PK04 Diversity Set, profiling panel (AID 1180); details: higher = more signal;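 also: RPMI8826 multiple myeloma cell line at 5000 cells per well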
# [10] = biological target: E3 ubiquitin-protein ligase XIAP (Homo sapiens) (UniProt P98170); assay: small molecules binding XIAP protein – biophysical, small-molecule microarray, fluorescence 635 nm, primary screen (AID 1181); details: higher = more signal;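 also: score merges 667 nm emission and signal to noise over triplicate slides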
# [11] = tested on: XIP peptide (Xip251-270) binding; assay: XIP fragment 251-270 binding compounds – biochemical, small-molecule microarray, fluorescence 635/667 nm, 0.1 µg/mL protein, primary screen (AID 1182); details: fluorescent protein binding, 635 nm, higher = more signal, called active from +8 up or from −8 down
# XIP peptide (Xip251-270) = assay: compounds binding XIP fragment 251-270 – biochemical, small-molecule microarray, fluorescence 635/667 nm, 0.5 µg/mL protein, primary screen (AID 1183); details: fluorescence 635 nm, higher = more signal
# [12] = blood-stage malaria parasite viability loss – strain 3D7, DAPI fluorescence, 100 nL, primary screen (AID 1184);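 also: parasites grown inside human red blood cells in medium with human serum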; details: P. falciparum 3D7 growth, 3 d, higher = more signal
# [13] = biological target: Homeobox protein Hox-A13 (Mus musculus) (UniProt Q62424); assay: disruptors of Hoxa13 oligonucleotide interaction – biochemical, fluorescence polarization, labeled oligonucleotide, primary screen (AID 1185); details: Hoxa13:DNA binding, 15 min, higher = more signal, called active from +8 up or from −8 down
# [14] = blockers of DNA damage checkpoint Chk1 activation – imaging, HeLa, hydroxyurea, phospho-Chk1 antibody, percent positive cells, primary screen (AID 1186); details: hydroxyurea-induced phospho-Chk1 immunofluorescence imaging, higher = more signal
# [15] = blockers of DNA damage checkpoint Chk1 activation – imaging, HeLa, hydroxyurea, phospho-Chk1 nuclear intensity, primary screen (AID 1187); details: hydroxyurea-induced phospho-Chk1 immunofluorescence imaging, higher = more signal
# Sequence of E3 ubiquitin-protein ligase XIAP (Homo sapiens) (P98170 whole entry, looked up, the tested form may be a part): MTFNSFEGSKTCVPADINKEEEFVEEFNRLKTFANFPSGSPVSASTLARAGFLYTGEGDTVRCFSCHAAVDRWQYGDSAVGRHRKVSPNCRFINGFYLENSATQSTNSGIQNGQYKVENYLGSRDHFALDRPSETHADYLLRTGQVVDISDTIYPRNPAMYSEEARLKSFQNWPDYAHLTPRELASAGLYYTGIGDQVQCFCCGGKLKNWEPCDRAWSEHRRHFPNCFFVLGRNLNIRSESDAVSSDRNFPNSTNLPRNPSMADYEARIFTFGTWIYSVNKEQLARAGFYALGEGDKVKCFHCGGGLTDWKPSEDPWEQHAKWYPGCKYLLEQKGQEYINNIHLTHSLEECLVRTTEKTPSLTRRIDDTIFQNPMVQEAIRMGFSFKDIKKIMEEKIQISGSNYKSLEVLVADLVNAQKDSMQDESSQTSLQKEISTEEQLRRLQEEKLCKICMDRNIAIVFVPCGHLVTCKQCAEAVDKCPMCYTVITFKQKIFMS
# Sequence of Dihydroorotate dehydrogenase (quinone), mitochondrial (Plasmodium falciparum (isolate 3D7)) (Q08210 whole entry, looked up): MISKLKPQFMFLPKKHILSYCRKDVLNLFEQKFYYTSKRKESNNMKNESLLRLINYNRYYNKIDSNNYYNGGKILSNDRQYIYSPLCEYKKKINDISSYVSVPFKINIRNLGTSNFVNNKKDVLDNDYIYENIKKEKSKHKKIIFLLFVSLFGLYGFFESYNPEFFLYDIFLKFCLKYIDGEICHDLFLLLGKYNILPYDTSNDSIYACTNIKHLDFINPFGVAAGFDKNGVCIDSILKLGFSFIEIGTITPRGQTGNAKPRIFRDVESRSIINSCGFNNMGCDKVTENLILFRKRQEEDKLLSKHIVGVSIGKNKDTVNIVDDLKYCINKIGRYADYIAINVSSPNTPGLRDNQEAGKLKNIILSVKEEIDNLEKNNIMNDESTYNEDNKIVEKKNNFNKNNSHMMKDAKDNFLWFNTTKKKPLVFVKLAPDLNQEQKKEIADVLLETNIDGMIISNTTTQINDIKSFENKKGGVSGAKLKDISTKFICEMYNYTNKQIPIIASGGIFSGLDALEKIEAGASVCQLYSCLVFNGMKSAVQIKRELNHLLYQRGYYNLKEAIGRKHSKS
# Sequence of Homeobox protein Hox-A13 (Mus musculus) (Q62424 whole entry, looked up): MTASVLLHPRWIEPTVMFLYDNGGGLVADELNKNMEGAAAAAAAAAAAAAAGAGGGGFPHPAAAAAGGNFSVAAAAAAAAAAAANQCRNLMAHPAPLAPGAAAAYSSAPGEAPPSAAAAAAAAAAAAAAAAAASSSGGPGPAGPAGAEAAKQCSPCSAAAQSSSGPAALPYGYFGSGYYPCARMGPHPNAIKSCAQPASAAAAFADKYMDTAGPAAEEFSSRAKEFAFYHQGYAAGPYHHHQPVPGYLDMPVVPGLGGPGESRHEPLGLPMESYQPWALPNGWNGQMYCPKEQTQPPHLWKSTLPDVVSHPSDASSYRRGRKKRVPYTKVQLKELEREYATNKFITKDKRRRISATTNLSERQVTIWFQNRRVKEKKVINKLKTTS
SMILES,z-score [1],z-score [2],z-score [3],composite z-score [4],z-score [5],z-score [6],z-score [7],z-score [8],z-score [9],composite z-score [10],composite z-score [11],composite z-score (XIP peptide (Xip251-270)),z-score [12],z-score [13],z-score [14],z-score [15]
COCCCNC(=O)[C@]1(Cc2ccccc2CN=[N+]=[N-])N=C(c2ccc(OCCCO)cc2)O[C@@H]1c1ccccc1,1.27,-0.682 (inactive),-1.48 (inactive),0.633 (inactive),-0.441 (inactive),0.916 (inactive),1.18 (inactive),0.422 (inactive),-3.11,0.216,0.0968 (inactive),0.598,-2.41,-6.44 (inactive),-0.401 (inactive),-0.24 (inactive)
CN(C)CCCNC(=O)[C@@]1(C)c2ccccc2C(=O)N(Cc2cc(C(F)(F)F)cc(C(F)(F)F)c2)[C@H]1c1ccc(CO)cc1,-1.19,-0.808 (inactive),-0.244 (inactive),0.779 (inactive),1.98 (inactive),0.874 (inactive),0.365 (inactive),-1.39 (inactive),-0.0867,-0.239,0.23 (inactive),-0.987,-1.27,-2.7 (inactive),-0.0172 (inactive),-0.0753 (inactive)
C=CCOC(=O)[C@H]1[C@@H]2C(=O)O[C@@H](c3ccccc3)[C@@H](c3ccccc3)N2[C@@H](c2ccc(OCCOC(=O)[C@H]3C[C@H]4C(=O)N[C@@H](Cc5ccccc5)C(=O)N4[C@H]3c3ccc(O)cc3)cc2)[C@]12C(=O)Nc1ccc(I)cc12,-0.16,1.82 (inactive),-0.417 (inactive),-1.16 (inactive),4.1 (inactive),1.66 (inactive),-0.359 (inactive),-0.293 (inactive),0.194,0.0981,0.451 (inactive),0.768,-1.62,1.21 (inactive),-0.688 (inactive),-0.476 (inactive)
CO[C@H]1O[C@H](CO)[C@@H](OC(=O)Nc2ccc(Oc3ccccc3)cc2)[C@H](OC(=O)Nc2ccccc2-c2ccccc2)[C@@H]1OC(=O)Nc1ccccc1-c1ccccc1,0.776,1.01 (inactive),-0.648 (inactive),0.308 (inactive),0.18 (inactive),2.58 (inactive),-0.325 (inactive),-0.0232 (inactive),-0.296,-0.117,0.356 (inactive),0.759,-2.39,-1.71 (inactive),-0.141 (inactive),-0.148 (inactive)
